Activity calls are given as the source filed them.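 Rule for the calls: active = thallium flux through the channel raised or lowered by more than 3 SD from vehicle-only wells, actives on both sides; inactive = the rest.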
tested on: F380Y; experiment: BK channel mutant inhibitors and activators – cell-based, U2OS BacMam, thallium flux, beta subunits, selectivity assay, profiling panel (AID 1259406); conditions: U2OS BacMam BK variants, at 30 µM;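 note: initial slope of Thallos dye fluorescence rise after thallium is added; log ratio against the mean of 0.3% DMSO vehicle wells on the same plate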

SMILES	log fold change Tl+ flux
O=[N+]([O-])c1ccc(N2CCSCC2)cc1O	-0.0426 (inactive)
O=S(=O)(Nc1cc(Cl)c(-n2cccc2)cc1Oc1ccc(Cl)cc1)c1ccc(Cl)cc1	0.0117 (inactive)
COc1cccc(C(=O)Nc2cc(F)c(Br)cc2F)c1	-0.0206 (inactive)
CCCn1c(=O)c(Br)cn(-c2ccccc2C)c1=O	-0.00732 (inactive)
Cc1cc(C(=O)N2CCN(c3ncccc3C#N)CC2)no1	-0.0195 (inactive)
FC(F)(F)c1ccc(-c2csc(C3(c4ccc(Cl)cc4Cl)CC3)n2)cc1	-0.0289 (inactive)
CCOC(=O)c1c[nH]n2c(=O)c3c(nc12)CCC3	0.0447 (inactive)
CN(C)C=Nc1cc(Cl)c(-n2cccc2)cc1Oc1ccc(Cl)cc1	0.0245 (inactive)
Cc1cc2c(NC(=O)c3ccccc3C(=O)O)cccc2nn1	-0.0132 (inactive)
O=c1n(-c2ccccc2)c(=O)n2n1C1CCC2C1	-0.0367 (inactive)
NC(Cc1ccc(OCc2ncc(C(F)(F)F)cc2Cl)cc1)=NOC(=O)c1ccccc1	0.0193 (inactive)
Cc1cc2c(cc1C)CSC(c1ccco1)SC2	-0.0256 (inactive)
Cn1c(C(=O)O)ccc1S(=O)(=O)N(Cc1ccccc1)Cc1ccccc1	0.0347 (inactive)
CCOC(=O)Cn1c(-c2c(Cl)cccc2Cl)noc1=O	0.00248 (inactive)
COC(=O)C(C#N)=C1NC(C)=NC(SC)=C1C#N	-0.0152 (inactive)
CS(=O)(=O)NNc1c(Cl)cc(Cl)cc1Cl	0.00053 (inactive)
Cc1cnc(N)c(C)n1	0.0781 (inactive)

— PubChem BioAssay
